Mtb FBA inh – Mtb fructose-bisphosphate aldolase inhibition. actives 2.3% (n = 360,000). purified M. tuberculosis FBA, fluorescence read-out. P9WQA3. inhibition, % at 1 µM; in the data active = inhibition above about 27%;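 also: 0% = vehicle and 100% = reference inhibitor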
Rv3671c inh – inhibitors of M. tuberculosis serine protease Rv3671c. P9WHR9. inhibition, % at 5.96 µM. actives 0.048% (n = 320,000); in the data active = inhibition above about 38%;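 also: extracellular domain of Rv3671c used as enzyme; 0% = enzyme with DMSO and 100% = no enzyme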
UGM FP inh – blocks M. tuberculosis UGM enzyme; P9WIQ1; purified UGM, fluorescence polarization probe displacement; inhibition, % at 10 µM; actives 0.06% (n = 320,000); in the data active = inhibition above about 10%, passing the limit was not always enough
Target sequence (P9WIQ1 whole entry, looked up): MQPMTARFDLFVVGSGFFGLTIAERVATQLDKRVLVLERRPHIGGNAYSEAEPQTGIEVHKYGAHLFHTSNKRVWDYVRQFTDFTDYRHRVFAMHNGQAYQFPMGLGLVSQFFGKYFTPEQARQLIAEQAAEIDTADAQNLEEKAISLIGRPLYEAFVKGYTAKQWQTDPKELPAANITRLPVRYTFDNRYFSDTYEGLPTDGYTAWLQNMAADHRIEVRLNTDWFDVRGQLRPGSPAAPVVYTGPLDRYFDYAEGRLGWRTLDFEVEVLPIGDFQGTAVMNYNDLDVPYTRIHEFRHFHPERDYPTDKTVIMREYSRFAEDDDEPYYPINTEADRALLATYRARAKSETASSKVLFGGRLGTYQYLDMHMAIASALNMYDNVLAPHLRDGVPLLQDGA
RecA splice inh – inhibitors of M. tuberculosis RecA intein splicing; AID 2221; P9WHJ3; actives 0.75% (n = 290,000); inhibition, % (concentration not given with the values); cell-free RecA intein splicing, fluorescence; in the data active = inhibition above about 30%;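 also: 0% = vehicle wells and 100% = reference inhibitor control wells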
Mtb bLac sens – beta-lactam sensitization of Mtb H37Rv; M. tuberculosis H37Rv growth with meropenem, percent inhibition; inhibition, % at 25 µM; actives 0.27% (n = 330,000); AID 434955; call rule not given here;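 also: growth measured after seven days incubation then overnight dye step; 0% = bacteria only wells and 100% = bacteria with antibiotic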
GDH-TPI inh – inhibits GDH-TPI coupling enzymes, artifact for Mtb FBA screen; GDH-TPI coupled enzyme counterscreen, NADH absorbance; inhibition, % at 4.8 µM; actives 1.2% (n = 360,000); AID 588335; in the data active = inhibition above about 30%;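 also: 0% = DMSO wells and 100% = wells lacking the enzyme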
The depositor's hits bear a star; i = inactive; . = not tested or not shown; + = active, no number. Compounds with a hit are over-represented: about 4% of the library has one in this group of screens.

SMILES	Mtb FBA inh	Rv3671c inh	UGM FP inh	RecA splice inh	Mtb bLac sens	GDH-TPI inh
COc1ccc(C(=O)NCCC2=CCCCC2)cc1OC1CCN(C(C)C)CC1	1.9	-7.5	1.2	-5.1	-3.3	16.2
COc1ccccc1/C=C/C=N/NC(=O)CC1C(=O)NN=C1C (stereo unspecified)	0.2	6.0	-3.4	2.1	-5.5	36.8*
Cc1ccc(/C=N\NC(=O)/C(=C\Nc2nccc(C)n2)NC(=O)c2ccccc2)cc1	-4.1	-6.5	1.6	2.2	-3.0	94.9*
CCN(CC)CCN(Cc1cc2cc3c(cc2[nH]c1=O)OCCO3)C(=O)NC1CCCCC1	14.3	2.4	2.4	-1.2	-8.1	8.2
O=C(O)c1ccc(N/N=C/c2ccc(-c3ccccc3)cc2)cc1	6.7	.	.	14.2	.	26.2
CCOc1ccc(C2/C(=C(\O)c3ccc4c(c3)OCCO4)C(=O)C(=O)N2CCN2CCOCC2)cc1OC (stereo unspecified)	0.3	.	0.3	-3.0	5.0	34.0*
COc1ccc(/C=N\N=C2/SC(CC(=O)O)C(=O)N2c2ccc(O)cc2)cc1OC (stereo unspecified)	-0.4	-1.6	0.7	-1.3	3.6	43.5*
CCOc1ccc(C(=O)NCC(=O)N2CCC3(CC2)NCCc2[nH]cnc23)cc1	2.6	2.1	-0.7	-1.2	6.9	-5.9
Cc1ccc(NC(=O)CCNC(=O)c2ccc(Br)cc2)nc1	-0.3	2.4	2.7	-1.5	-7.1	5.6
COc1ccc(CCNC(=O)C(=O)NCC2CCCN2S(=O)(=O)c2ccc(OC)cc2)cc1 (stereo unspecified)	-0.8	12.7	0.1	1.9	-7.2	5.6
CC1CC(=O)C2=C(C1)Nc1nc3ccccc3n1C2c1cccnc1 (stereo unspecified)	165.4*	-7.1	-1.4	-0.6	0.7	14.2
Cc1cc(=O)oc2cc(OCC(=O)Nc3ccc(CN4CCOCC4)cc3)ccc12	14.0	0.2	3.0	0.3	-1.3	16.4
O=C(CSc1ncnc2c1nnn2Cc1ccccc1F)NCC1CCCO1 (stereo unspecified)	-3.4	-5.2	2.0	50.3*	-5.4	2.1
COc1ccc(-c2cc(=O)c3c(OC)c(OC)c(OC)c(OC)c3o2)cc1	1.9	.	.	.	.	51.0*
CS(=O)(=O)Nc1ccc(C(=O)CC(=O)Nc2ccc([N+](=O)[O-])cc2)cc1	0.6	-35.0	1.0	1.2	1.8	77.1*
CC(C)(C)c1cc(C(F)(F)F)c(C#N)c(=O)[nH]1	119.5*	2.0	2.2	0.9	1.5	5.0
COc1ccc(N=CC2=C(Nc3ccc(OC)cc3)c3c(C)nn(-c4ccccn4)c3CC2)cc1	.	-2.3	14.4*	.	100.1	.
CN(C)c1ccc(C2N(c3ccc(F)cc3)C(=O)C3CCCN32)cc1 (stereo unspecified)	-1.4	-0.6	-3.3	-1.9	-2.4	39.6*
COc1cc(/C=C/C(=O)OCC(=O)NC2CCCCCCC2)ccc1O	5.6	-2.6	0.4	.	65.3	33.0*
CCOC(=O)N1CCN(S(=O)(=O)N2CCCC(C(=O)NCCc3ccc(OCC)c(OCC)c3)C2)CC1 (stereo unspecified)	-5.3	-2.3	2.2	2.6	-8.3	6.5
S=c1[nH]c2ccc(Cl)cc2[nH]1	2.4	-5.4	-2.0	2.9	7.0	12.8
CCOc1ccc(S(=O)(=O)N(CC)CC)cc1NC(=O)c1ccc(N2CCCC2=O)cc1	2.9	-5.2	1.9	0.6	-2.2	5.8
Cc1cc(NC(=O)CN2C(=O)NC(c3ccccc3)(c3ccc(C)c(C)c3)C2=O)no1 (stereo unspecified)	-0.5	-9.0	1.2	.	-9.6	5.5
CCOC(=O)c1[nH]c2ccc(OC)cc2c1NC(=O)C(C)N1CCSCC1 (stereo unspecified)	.	.	.	1.5	.	.
CN1CCN(C(=O)c2ccc(-c3ccc(F)c(F)c3)c3ccoc23)CC1	1.1	.	.	.	.	5.4
SMILES	Mtb FBA inh	Rv3671c inh	UGM FP inh	RecA splice inh	Mtb bLac sens	GDH-TPI inh
O=S(=O)(NCCCNS(=O)(=O)c1c(F)cccc1F)c1ccc2c(c1)OCCO2	6.1	-6.0	1.4	.	-0.5	18.5
Cc1n[nH]c(=O)nc1N/N=C/c1ccc(O)c([N+](=O)[O-])c1	0.2	-5.0	0.5	-3.0	5.5	42.8*
COc1ccc(-c2noc(CCC(=O)N3CCN(c4ccccc4Br)CC3)n2)cc1	-1.0	.	.	.	.	3.8
CCCc1cc(=O)oc2cc(OC(=O)CN3C(=O)NC4(CCCC4)C3=O)ccc12	+	6.9	1.5	-0.2	-5.4	16.2
COc1ccc(OC)c(C2C(C(C)=O)=C(O)C(=O)N2c2ccc(O)cc2)c1 (stereo unspecified)	-1.3	-3.8	0.6	-2.1	-15.8	23.3
Cc1c(C)c2c(OCC(=O)Nc3ccc(CCO)cc3)cc3c(c2oc1=O)CCC(C)(C)O3	+	-55.5	-0.4	0.9	-3.5	23.5
Cc1cc(C(=O)N/N=C/c2ccc(O)c([N+](=O)[O-])c2)n[nH]1	-8.6	-10.5	2.3	-4.4	4.2	42.6*
OC[C@H]1O[C@@H](Oc2ccc(O)cc2)[C@H](O)[C@@H](O)[C@@H]1O	-0.8	.	.	.	.	-5.7
COc1cccc(CCN2CCC(CNS(=O)(=O)c3cc(-c4cc(C)no4)ccc3C)CC2)c1	4.0	-4.2	1.3	1.6	31.6	-0.9
Cc1ccc(S(=O)(=O)NCCn2nc(C)nc2C)cc1	1.9	-6.8	2.7	0.3	-7.7	-2.3
Cc1c(Cc2ccccc2)c(=O)oc2c(C)c(OCC(=O)NCc3ccccn3)ccc12	4.8	-7.3	-0.5	-2.5	-0.8	2.2
COc1ccc(/C=C/C(=O)OCC(=O)NC2CCCCCC2)cc1	-1.8	.	.	.	.	20.4
COCCNC(=O)c1c(N)n(-c2ccccc2)c2nc3ccccc3nc12	148.4*	-20.9	-2.1	i	2.2	17.7
O=C(O)c1ccc(/C=N/Nc2nc3ccccc3[nH]2)cc1	2.4	1.0	0.0	-1.8	9.8	75.3*
Cc1[nH]ccc2c1[nH]c1cc(=O)ccc12	166.8*	-5.7	-0.9	-44.3	0.8	6.7
CC[C@@]1(O)C(=O)OCc2c1cc1n(c2=O)Cc2cc3c(CN(C)C)c(O)ccc3nc2-1	7.7	6.3	33.5*	i	-0.4	34.3*
COc1ccc(/C=N/Nc2ccc(C(=O)O)cc2)cc1Br	2.4	-9.3	0.7	-6.7	17.7	23.6
CCCN(C(=O)c1cccc(S(=O)(=O)N2CCN(C)CC2)c1)c1c(N)n(Cc2ccccc2)c(=O)[nH]c1=O	-1.0	4.5	-1.7	-6.3	2.8	-6.5
COc1ccccc1NC(=O)c1cc(N)cc(C(=O)Nc2ccccc2OC)c1	0.3	-3.7	-2.9	0.2	-3.3	7.2
COCCCn1c(=O)c2ccccc2n(Cc2ccccc2)c1=O	2.2	-0.2	3.3	3.5	-5.5	-14.3
Cc1cc(C)n2nc(SCc3ccccc3F)nc2n1	+	-14.1	-1.6	-5.4	5.9	-4.4
CCCCc1cc(=O)oc2c(CN3CCN(C)CC3)c(O)ccc12	+	-2.3	-0.3	-137.2	-5.3	21.3

Source: PubChem BioAssay
